High-throughput results from PubChem.
The list is not random: actives were taken first. Their share in the collection is about 27%.
Cav32 inh: Cav3.2 calcium influx blockers – cell-based, Fluo-4 calcium fluorescence, FDSS, MLSMR library, primary screen; Cav3.2-expressing cells; stronger effect = lower value; B-score at 10 µM; 100,000 tested, 4% active; Voltage-dependent T-type calcium channel subunit alpha-1H (Homo sapiens), O95180;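 active means single-dose well whose peak fluorescence ratio is a statistical outlier from its plate by either plate-standardised score or position-corrected B-score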
CYP2C19 inh: blockers of cytochrome P450 2C19 activity – biochemical, luminescence, ADME assay, primary screen. CYP2C19 Supersomes, luciferin-H EGE luminescence, 30 min. P33261. 96,000 tested, 21% active. inhibition, % at 5 µM;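 active means CYP2C19 inhibition above a set limit at 5 µM in the primary screen, cut at about 50% in these data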;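 further: plate controls were negative control wells for no effect and 2.5 mM tranylcypromine positive control for full effect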
CYP2C9 inhib: blockers of cytochrome P450 2C9 activity – biochemical, luminescence, ADME assay, primary screen; P11712; CYP2C9 Supersomes, luciferin-H conversion; inhibition, % at 5 µM; 96,000 tested, 20% active; AID 777, 2007;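 active means blocking of liver enzyme CYP2C9 beyond about 50% at 5 µM, limit read from the data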
CYP2C9 act: human CYP2C9 activators, primary screen, biochemical, luminescence. Cytochrome P450 2C9 (Homo sapiens), P11712. recombinant CYP2C9, luciferin-H conversion; stronger effect = higher value; factor 1 = untreated enzyme, 0 = blocked. AID 1024, 2008. activation factor at 5 µM. 96,000 tested, 1.4% active;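 active means activation factor of 2 or more for CYP2C9 at a 5 µM dose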;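 further: 0 = sulfaphenazole-blocked wells and 1 = vehicle-only wells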
CYP2C19 act: human CYP2C19 activators, primary screen, biochemical, luminescence. recombinant CYP2C19, luciferin-H EGE luminescence; stronger effect = higher value; 0 = fully inhibited enzyme, 1 = untreated enzyme. activation factor at 5 µM. 96,000 tested, under 10 active;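 active means activation factor of at least 2 at 5 µM in the primary screen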;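 further: 0 = wells with 2.5 mM tranylcypromine and 1 = vehicle-only wells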
Numbers without * were called inactive.

For CNC(=O)NC(=O)CSc1nnc(-c2ccco2)n1Cc1ccccc1 the results were Cav32 inh 0.636, CYP2C19 inh -11.3, CYP2C9 inhib -6.2, CYP2C9 act 1.1 and CYP2C19 act 1.1.
For COC(=O)c1ccc(CSc2ccc3nnc(-c4cccc(F)c4)n3n2)o1 the results were Cav32 inh 1.17, CYP2C19 inh 37.2, CYP2C9 inhib 83.2*, CYP2C9 act 0.2 and CYP2C19 act 0.6.
For CC1(C)CCN(Cc2ccccc2)C1CC#N (stereo unspecified) the results were Cav32 inh -1.03, CYP2C19 inh 59.7*, CYP2C9 inhib -5.3, CYP2C9 act 1.1 and CYP2C19 act 0.4.
`Cn1c(=O)c2c(nc(CN3CCN(Cc4ccccc4)CC3)n2Cc2ccc(Cl)cc2)n(C)c1=O` gave Cav32 inh -3.73, CYP2C19 inh 32.9, CYP2C9 inhib 50.8*, CYP2C9 act 0.5 and CYP2C19 act 0.7.
NC(=O)c1nsc(C(=O)N(CC(=O)NCc2ccc3c(c2)OCO3)C2CCCCC2)c1N was read as Cav32 inh 0.922, CYP2C19 inh 86.4*, CYP2C9 inhib 10.9, CYP2C9 act 0.9 and CYP2C19 act 0.1.
For O=C(CSc1nnc(SCc2cccc3ccccc23)s1)c1ccc2c(c1)OCO2 the results were CYP2C19 inh 51.5*, CYP2C9 inhib 62.8*, CYP2C9 act 0.4 and CYP2C19 act 0.5.
For Cc1cccc(Cn2c(=O)n(-c3ccc(CC(=O)NCc4ccco4)cc3)c(=O)c3sccc32)c1 the results were Cav32 inh -0.0892, CYP2C19 inh -15.1, CYP2C9 inhib -1.7, CYP2C9 act 1 and CYP2C19 act 1.2.
For COc1ccccc1N(CN1CCCC1=O)C(=O)c1c(F)cccc1F the results were Cav32 inh 0.365, CYP2C19 inh 28.3, CYP2C9 inhib 76.2*, CYP2C9 act 0.2 and CYP2C19 act 0.7.
Screening CCC(=O)Nc1ccc(S(=O)(=O)N2CCCCC2)cc1OC returned Cav32 inh 0.665, CYP2C19 inh 66.9*, CYP2C9 inhib -142.4, CYP2C9 act 2.4* and CYP2C19 act 0.3.
For COC(=O)[C@@H]1C[C@@]2(O)[C@@H](O)[C@@H](O)[C@@H](O)C[C@H]2N1CC1CCCCC1 the results were Cav32 inh 0.134.
Screening O=C(NCCOC(=O)c1ccc(Cl)c(S(=O)(=O)N2CCCCC2)c1)c1ccncc1 returned Cav32 inh 0.128, CYP2C19 inh 88.9*, CYP2C9 inhib 90.6*, CYP2C9 act 0.1 and CYP2C19 act 0.1.
`CCCc1nnc2n1N=C(c1ccc(OC)c(OC)c1)CS2` gave Cav32 inh -0.0574.
For CC(C(=O)N1c2ccccc2CCc2ccccc21)n1nnc(-c2ccc(N(C)C)cc2)n1 (stereo unspecified) the results were Cav32 inh -5.46*.
O=C(CSc1nc2ccccc2s1)CSc1nc2ccccc2s1 was read as Cav32 inh -0.0621, CYP2C19 inh -0.9, CYP2C9 inhib 31.8, CYP2C9 act 0.7 and CYP2C19 act 1.
For CCOCCCNC(=O)c1cc2sc(Cl)cc2n1CC the results were Cav32 inh -1.87, CYP2C19 inh 52.1*, CYP2C9 inhib 22.2, CYP2C9 act 0.8 and CYP2C19 act 0.5.
Clc1cccc(Cl)c1CSc1nnc(CN2CCOCC2)n1-c1ccccc1 was read as Cav32 inh -1.59, CYP2C19 inh 33.2, CYP2C9 inhib 6.7, CYP2C9 act 0.9 and CYP2C19 act 0.7.
Cc1cc2nncn2c(Cc2ccccc2)n1 was read as Cav32 inh 0.0406, CYP2C19 inh 25.7, CYP2C9 inhib 5.6, CYP2C9 act 0.9 and CYP2C19 act 0.7.
For CCOc1cc(NC2CS(=O)(=O)CC2O)c(OCC)cc1NC(=O)c1ccccc1 (stereo unspecified) the results were Cav32 inh 0.843, CYP2C19 inh 0.3, CYP2C9 inhib 8.8, CYP2C9 act 0.9 and CYP2C19 act 1.
For Cc1nn(C)cc1/C=N\NC(=O)c1ccc2c(c1)c(C)c(C)n2Cc1ccccc1 the results were Cav32 inh -3.83*, CYP2C19 inh 75.7*, CYP2C9 inhib 83.2*, CYP2C9 act 0.2 and CYP2C19 act 0.2.
`O=C(CSc1ncn[nH]1)N(C1CCCCC1)C1CCCCC1` gave Cav32 inh -1.08, CYP2C19 inh 41.7, CYP2C9 inhib 9.1, CYP2C9 act 0.9 and CYP2C19 act 0.6.
`Cc1ccc(C(=O)CCCn2nnc(-c3cccnc3)n2)cc1C` gave Cav32 inh -0.429, CYP2C19 inh 80.0*, CYP2C9 inhib 55.1*, CYP2C9 act 0.4 and CYP2C19 act 0.2.
Screening CCOc1ccc(CCNC(=O)CCCN2C(=O)c3ccccc3C2=O)cc1OCC returned Cav32 inh 0.595, CYP2C19 inh 3.3, CYP2C9 inhib 19.8, CYP2C9 act 0.8 and CYP2C19 act 1.
`Cn1c(N)c(C(=O)COC(=O)C2CCC(C(C)(C)C)CC2)c(=O)n(C)c1=O` (stereo unspecified) gave Cav32 inh -0.373, CYP2C19 inh 18.7, CYP2C9 inhib -31.6, CYP2C9 act 1.3 and CYP2C19 act 0.8.
Screening CCOC(=O)c1c(C)nc2c(c1-c1ccc(OC)cc1)C(=O)CC(C)(C)C2 returned Cav32 inh 2.23, CYP2C19 inh 13.2, CYP2C9 inhib 17.6, CYP2C9 act 0.8 and CYP2C19 act 0.9.
`CC1=C(C)NC(=S)SC1` gave Cav32 inh -0.0631, CYP2C19 inh -5.8, CYP2C9 inhib -8.6, CYP2C9 act 1.1 and CYP2C19 act 1.1.
For CCc1ccc(CCC(=O)Nc2ccc(C)c(C)c2)o1 the results were Cav32 inh -2.11, CYP2C19 inh 51.1*, CYP2C9 inhib 13.5, CYP2C9 act 0.9 and CYP2C19 act 0.5.
For Cc1cc(C)n2cc(CSCc3ccco3)nc2n1 the results were Cav32 inh 0.635, CYP2C19 inh 8.8, CYP2C9 inhib 69.8*, CYP2C9 act 0.3 and CYP2C19 act 0.9.
`CCn1cc(C(=O)NCC2CCCO2)c(=O)c2cc(S(=O)(=O)N(C)C)ccc21` (stereo unspecified) gave Cav32 inh 2.04.
For O=C(/C=C1\NC2(CCCC2)Cc2ccccc21)N1CCOCC1 the results were Cav32 inh -1.04, CYP2C19 inh 19.7, CYP2C9 inhib 7.0, CYP2C9 act 0.9 and CYP2C19 act 0.8.
For COc1ccc(COC(=O)c2nc3nc(C)cc(C)n3n2)cc1F the results were Cav32 inh 0.513, CYP2C19 inh 35.7, CYP2C9 inhib -12.9, CYP2C9 act 1.1 and CYP2C19 act 0.6.
CCOC(=O)C(C)Sc1nc(-c2ccco2)cc(C(F)(F)F)c1C#N (stereo unspecified) was read as Cav32 inh -1.56, CYP2C19 inh 7.4, CYP2C9 inhib 19.9, CYP2C9 act 0.8 and CYP2C19 act 0.9.
